PubChem BioAssay AID1159580 (chemical genetic matrix, 2015)
About 2,000 (36%) of roughly 5,500 compounds were called active. Inconclusive results (about 18%) are left out. Rule as the data show it: active = normalized growth mostly below about 0.91 (no sharp cut-off); inconclusive = no clear call, values can overlap the other calls; inactive = mostly above about 0.92. The list shows a part of the results.

Test: chemical genetic growth profiling, strain panel (AID 1159580);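 also: tested at 20 µM; growth read once vehicle control cultures reached saturation at 30 °C; 1 = growth at the plate median or of vehicle wells; lower values mean less growth of the strain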
Settings: growth OD

Measured: normalized growth

CC(=O)CC1CCCCN1 (configuration not stated)
inactive: S. cerevisiae deletion strains, locus YJR075W, strain HOC1, hits give low values 1.01 | S. cerevisiae deletion strains, locus YKL009W, strain mrt4, hits give low values 0.996 | S. cerevisiae deletion strains, locus YKL068W, hits give low values 1 | S. cerevisiae deletion strains, locus YKL085W, strain MDH1 (second series), hits give low values 0.983 | S. cerevisiae deletion strains, locus YKL085W, strain MDH1, hits give low values 0.983 | S. cerevisiae deletion strains, locus YKL160W, strain elf1, hits give low values 1.02 | S. cerevisiae deletion strains, locus YKL190W, strain CNB1, hits give low values 1.02 | S. cerevisiae deletion strains, locus YKR001C, strain vps1, hits give low values 0.994 | S. cerevisiae deletion strains, locus YKR026C, strain gcn3, hits give low values 1.02 | S. cerevisiae deletion strains, locus YKR091W, strain srl3, hits give low values 1.02 | S. cerevisiae deletion strains, locus YLL001W, strain dnm1, hits give low values 1.02 | S. cerevisiae deletion strains, locus YLL026W, hits give low values 1.02 | S. cerevisiae deletion strains, locus YLL041C, strain sdh2, hits give low values 1.01 | S. cerevisiae deletion strains, locus YLR027C, strain aat2, hits give low values 1.03 | S. cerevisiae deletion strains, locus YLR039C, strain RIC1, hits give low values 1.06 | S. cerevisiae deletion strains, locus YLR058C, strain SHM2, hits give low values 1.02 | S. cerevisiae deletion strains, locus YLR102C, strain apc9, hits give low values 0.996 | S. cerevisiae deletion strains, locus YLR113W, strain HOG1, hits give low values 0.981 | S. cerevisiae deletion strains, locus YLR221C, strain rsa3, hits give low values 1.03 | S. cerevisiae deletion strains, locus YLR258W, strain gsy2, hits give low values 1.02 | S. cerevisiae deletion strains, locus YLR262C, strain YPT6 (second series), hits give low values 1.03 | S. cerevisiae deletion strains, locus YLR262C, strain YPT6, hits give low values 1.1 | S. cerevisiae deletion strains, locus YLR268W, strain sec22, hits give low values 0.993 | S. cerevisiae deletion strains, locus YLR320W, strain mms22, hits give low values 1.04 | S. cerevisiae deletion strains, locus YLR330W, strain CHS5, hits give low values 1.01 | S. cerevisiae deletion strains, locus YLR342W, strain FKS1 (second series), hits give low values 0.993 | S. cerevisiae deletion strains, locus YLR342W, strain FKS1, hits give low values 1.02 | S. cerevisiae deletion strains, locus YLR357W, strain rsc2, hits give low values 0.995 | S. cerevisiae deletion strains, locus YLR370C, strain arc18, hits give low values 1.02 | S. cerevisiae deletion strains, locus YLR371W, strain rom2, hits give low values 0.994 | S. cerevisiae deletion strains, locus YLR384C, strain iki3, hits give low values 1.01 | S. cerevisiae deletion strains, locus YLR418C, strain cdc73, hits give low values 1 | S. cerevisiae deletion strains, locus YML016C, strain PPZ1, hits give low values 1.02 | S. cerevisiae deletion strains, locus YML032C, strain rad52, hits give low values 0.982 | S. cerevisiae deletion strains, locus YML120C, strain ndi1, hits give low values 1.02 | S. cerevisiae deletion strains, locus YML124C, strain tub3, hits give low values 0.995 | S. cerevisiae deletion strains, locus YMR058W, strain fet3, hits give low values 1.02 | S. cerevisiae deletion strains, locus YMR078C, strain ctf18, hits give low values 0.99 | S. cerevisiae deletion strains, locus YMR125W, strain sto1, hits give low values 1 | S. cerevisiae deletion strains, locus YMR129W, hits give low values 1.01 | S. cerevisiae deletion strains, locus YMR205C, strain PFK2, hits give low values 1.04 | S. cerevisiae deletion strains, locus YMR223W, strain ubp8, hits give low values 0.997 | S. cerevisiae deletion strains, locus YMR231W, strain pep5, hits give low values 1.01 | S. cerevisiae deletion strains, locus YMR263W, strain SAP30, hits give low values 1.02 | S. cerevisiae deletion strains, locus YMR307W, strain GAS1, hits give low values 1.08 | S. cerevisiae deletion strains, locus YNL067W, strain RPL9B, hits give low values 1.02 | S. cerevisiae deletion strains, locus YNL071W, strain lat1, hits give low values 1.02 | S. cerevisiae deletion strains, locus YNL128W, strain TEP1, hits give low values 1.01 | S. cerevisiae deletion strains, locus YNL153C, strain GIM3, hits give low values 1.02 | S. cerevisiae deletion strains, locus YNL183C, strain NPR1, hits give low values 0.954 | S. cerevisiae deletion strains, locus YNL209W, strain ssb2, hits give low values 1.02 | S. cerevisiae deletion strains, locus YNL233W, strain BNI4, hits give low values 1.02 | S. cerevisiae deletion strains, locus YNL248C, strain rpa49, hits give low values 1.01 | S. cerevisiae deletion strains, locus YNL250W, strain rad50, hits give low values 0.993 | S. cerevisiae deletion strains, locus YNL271C, strain bni1, hits give low values 0.993 | S. cerevisiae deletion strains, locus YNL298W, strain CLA4, hits give low values 0.988 | S. cerevisiae deletion strains, locus YNL307C, strain MCK1, hits give low values 0.995 | S. cerevisiae deletion strains, locus YNL322C, strain KRE1 (second series), hits give low values 1.01 | S. cerevisiae deletion strains, locus YNL322C, strain KRE1, hits give low values 1.01 | S. cerevisiae deletion strains, locus YNR049C, strain mso1, hits give low values 1.02 | S. cerevisiae deletion strains, locus YNR052C, strain pop2, hits give low values 0.98 | S. cerevisiae deletion strains, locus YOL006C, strain TOP1, hits give low values 1.04 | S. cerevisiae deletion strains, locus YOL012C, strain htz1 0.894 | S. cerevisiae deletion strains, locus YOL147C, strain pex11, hits give low values 0.993 | S. cerevisiae deletion strains, locus YOR001W, strain rrp6, hits give low values 1 | S. cerevisiae deletion strains, locus YOR061W, strain CKA2, hits give low values 1.01 | S. cerevisiae deletion strains, locus YOR069W, strain VPS5, hits give low values 0.999 | S. cerevisiae deletion strains, locus YOR070C, strain gyp1, hits give low values 1.03 | S. cerevisiae deletion strains, locus YOR080W, strain dia2, hits give low values 1.02 | S. cerevisiae deletion strains, locus YOR083W, strain WHI5, hits give low values 1.03 | S. cerevisiae deletion strains, locus YOR106W, strain vam3, hits give low values 1.01 | S. cerevisiae deletion strains, locus YOR136W, strain idh2, hits give low values 0.977 | S. cerevisiae deletion strains, locus YOR144C, strain elg1, hits give low values 1 | S. cerevisiae deletion strains, locus YOR184W, strain ser1, hits give low values 0.974 | S. cerevisiae deletion strains, locus YOR231W, strain MKK1, hits give low values 0.983 | S. cerevisiae deletion strains, locus YOR265W, strain rbl2, hits give low values 1.01 | S. cerevisiae deletion strains, locus YOR270C, strain vph1, hits give low values 1.05 | S. cerevisiae deletion strains, locus YOR290C, strain snf2, hits give low values 1 | S. cerevisiae deletion strains, locus YOR316C, strain cot1, hits give low values 0.991 | S. cerevisiae deletion strains, locus YPL051W, strain arl3, hits give low values 1.03 | S. cerevisiae deletion strains, locus YPL055C, strain LGE1, hits give low values 1.04 | S. cerevisiae deletion strains, locus YPL078C, strain atp4, hits give low values 1.02 | S. cerevisiae deletion strains, locus YPL106C, strain sse1, hits give low values 1 | S. cerevisiae deletion strains, locus YPL240C, strain hsp82, hits give low values 1.01 | S. cerevisiae deletion strains, locus YPL241C, strain CIN2, hits give low values 0.995 | S. cerevisiae deletion strains, locus YPL256C, strain CLN2, hits give low values 0.967 | S. cerevisiae deletion strains, locus YPR119W, strain clb2, hits give low values 0.993 | S. cerevisiae deletion strains, locus YPR141C, strain kar3, hits give low values 0.99 | S. cerevisiae deletion strains, locus YPR163C, strain tif3, hits give low values 0.993 | S. cerevisiae deletion strains, locus YPR167C, strain met16, hits give low values 0.987 | S. cerevisiae deletion strains, strain wtn01, hits give low values 1 | S. cerevisiae strains, strain wild type, hits give low values 1.02
